Laboratory results from PubChem BioAssay (NCI).
The panel holds about 83,000 compounds, 20% with a hit somewhere; the sample as a whole holds those more often.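 Growth was measured after 48 h exposure to one concentration of compound in 96-well plates. Values under 10 count as active.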 Values without a mark were called inactive. Calls of active or inactive are those of the source.

Each compound was assayed on MCF7 breast (assay: NCI-60 one-dose screen, 48 h (100 = growth as untreated, 0 = no growth, -100 = all killed)). Settings: 10 µM unless noted.
Procedure: Growth inhibition of the MCF7 human tumor cell line is measured as a screen for anti-cancer activity. Cells are grown in 96 well plates and exposed to the test compound for 48 hours. Compounds are tested at a single concentration, which is 10^-5 M for most compounds. The reported endpoint is percent growth (GI% or GIPRCNT), where numbers from 0 - 100% represent growth inhibition, and numbers from -100% - 0 represent cell death. For example, a value of 40 represents 60% growth inhibition. A value of 0 means no net growth occurred over the course of the experiment. A value of -40 indicates 40% of cells at the beginning of the experiment died by the end of the experiment. A value of -100 means all cells are dead at the end of the experiment.
NCI-60 Human Tumor Cell Lines Screen was performed using the standard one-dose NCI protocol, which is described in more detail at https://dtp.cancer.gov/discovery_development/nci-60/default.htm.
Compounds with GIPRCNT values below 10 were considered active. Activity score was based on GIPRCNT using the following formula: […]
Score is 0 for GIPRCNT values of 100 or above, 50 for GIPRCNT values of 0, and 100 for GIPRCNT values of -100.

Structure (SMILES)	growth
Oc1ccc([S+](c2ccc(O)cc2)c2ccc(O)cc2)cc1	98.8%
COc1cc(CCNc2cnc3cc(N)cc(N)c3n2)cc(OC)c1	96.9%
CCOC(=O)C1C(=O)C(=O)N(C(C)C)C1C(=O)OCC (stereo not given)	99.8%
COc1ccc2oc(=O)cc(CN3C(=O)S/C(=C\c4ccc(Cl)cc4)C3=O)c2c1	86.9%
CCCCCCCCc1ccc(OCCOCC[N+](C)(C)CC)cc1 (tested in a mixture with another compound)	20.3%
CCCCCCCCCCCCCCCCNC(=S)N/N=C/c1ccc(O)cc1O	79.1%
O=C1NCCN1/N=C/c1c(Cl)nc2n1CCS2	106%
CCCNC(=O)Oc1ccc(/C(=C(/C)Cc2ccc(OC)cc2)c2ccc(OCCN3CCCC3)cc2)cc1	25.3%
COc1ccc(C(=O)c2no[n+]([O-])c2C(=O)c2ccc(OC)cc2)cc1	30.9%
O=C(CN1C(=O)NC(c2ccccc2)(c2ccccc2)C1=O)c1ccc(N2CCCC2)cc1	49.8%
O=C(Nc1ccc(-n2cc(-c3ccncc3)c(-c3ccc(Cl)c(O)c3)n2)cc1)c1cc(Cl)cc(Cl)c1	51.6%
CCCC(=O)Nc1ccccc1C(=O)O	90.7%
c1ccc(-c2cn3ccnc3c(-c3ccc4ncn(C5CCCCC5)c4c3)n2)cc1	62%
O=C(OCC1CC2(Cl)C(Cl)=C(Cl)C1(Cl)C2(Cl)Cl)C1C(C(=O)OCC2CC3(Cl)C(Cl)=C(Cl)C2(Cl)C3(Cl)Cl)C2(Cl)C(Cl)=C(Cl)C1(Cl)C2(Cl)Cl (stereo not given)	96.9%
N#Cc1c2ncccc2c2nnc3cc(Cl)c(Cl)cc3n12	38.9%
OC(c1ccccc1)(c1ccccc1)C(F)(F)F	104%
COc1cc2cc3cc4cc(OC)c(OC)cc4c(C)[n+]3cc2cc1OC (tested in a mixture with another compound)	67.6%
O=S(=O)(Cc1cccc2c(CS(=O)(=O)c3ccc(Cl)cc3)cccc12)c1ccc(Cl)cc1	85.4%
C=CC1CN2CCC1CC2C(O)c1ccnc2ccc(OC)cc12 (stereo not given)	91%
COc1ccc2c(c1)/C(=C/c1c(-c3cc(OC)c(OC)c(OC)c3)nc3sccn13)C(=O)N2	92.4%

Structure (SMILES)	growth
COc1cc2ncnc(-n3ncc4cc(NC(=O)Nc5ccccc5)ccc43)c2cc1OC	-20.3% (active)
OCCN1CCN(CC/C=C2/c3ccccc3Sc3ccc(C(F)(F)F)cc32)CC1	56.6%
CCCCCCCCC/C(=N\NC(=O)c1ccncc1)c1ccc(O)c(O)c1O	21.4%
CCn1cnc(C[C@H](NC(=O)[C@@H](NC(=O)Nc2cc(C(F)(F)F)cc(C(F)(F)F)c2)C(C)C)C(=O)OC)c1	-55.7% [100 µM] (active)
CCOC(=O)c1cc(-c2ccc(OC)cc2)[nH]c1NNC(=O)CCOC	113%
COC(=O)/C=C1/CCCCC1(C)C(=O)OC (stereo not given)	106%
CCN(CC)CCOC(=O)c1cccnc1	95.1%
CC[N+](C)(C)N	91.7%
C/C(=N\Nc1cccc(Cl)n1)c1ccccn1	10.1%
Cc1c(CN(C)C)cc(C(C)C)cc1C(C)C	96.7%
O=C(O)c1ccc(-c2nn(-c3ccc(C(=O)O)cc3)cc2CNc2ccc(Br)cc2)cc1	90.3%
COC(=O)Nc1nc2ccc(C(=O)c3ccccc3N(C)C3COC3)cc2[nH]1	19%
COC1NC(Cl)=C(C#N)C(C#N)(C#N)C1(C)C (stereo not given)	124%
CCOC(=O)C1=C(C(F)(F)F)NC(=S)NC1CN1C(=O)c2ccccc2C1=O (stereo not given)	88.4%
CCC(CCCN1C(=O)c2ccccc2C1=O)Nc1cc(OC)cc2c(C)ccnc12 (stereo not given)	91.5%
COc1cc(N2C(=O)C=CC2=O)ccc1N1C(=O)C=CC1=O	98.8%
CC(=O)Nc1nc(C)c(C(=O)N/N=C/N2CCOCC2)s1	98.6%
NC(N)=Nc1ccc(/C=C2\C=Cc3ccccc32)cc1	25%
COc1ccc(CN2C(=O)/C(=C\C(=O)c3ccc(OCCN4CCCCC4)cc3)c3ccccc32)cc1	20.3%
CCCCCCCCCCCC(=O)OC(C)C(=O)Nc1ccccc1 (stereo not given)	91.7%
